Results: PubChem BioAssay
“And” between values parts separate entries of the source, which are not always exact repeats. Equal entries are not always repeated. The source made the active and inactive calls. No stated cut-off is given here; in the data, active means inhibition above about 30%; inactive means the rest.

Assay: growth suppression of yeast trafficking mutant, preliminary HTS, modulators of trafficking downstream of Golgi apparatus project, 1536-format plate, OD 615 nm (AID 637)
Settings: yeast transport mutant growth, absorbance 615 nm, 18 h; hits give high values

inhibition, active:
CC(C)COc1nc2ccccc2nc1C(C#N)C(=O)NC1CCCCC1 (stereo not given) 31%

inhibition, inactive:
COc1cccc(C(c2nnnn2CCc2ccccc2)N2CCN(c3ccccc3)CC2)c1OC (stereo not given) -1.13%, CCN(CCO)C1CC(=O)N(c2ccccc2C)C1=O (stereo not given) -2%, CCOC(=O)C1=C(C)Nc2nnnn2C1c1c[nH]c2ccccc12 (stereo not given) 15.6%, Cc1cc(C)c(OCC(=O)Nc2ccc3c(c2)OCO3)cc1C -11.4%, COc1ccccc1-c1nc(C#N)c(N2CCN(c3ccccc3)CC2)o1 3.65%, O=C1CCC(=O)N1OCCCOc1ccc(Br)cc1Cl 2.22%, CCOc1cc(C(=O)NCC2CCCO2)cc(OCC)c1OCC (stereo not given) -5.33%, COc1ccc2c(c1OC)C(=O)OC2C1c2c(cc3c(c2OC)OCO3)CCN1C (stereo not given) 4.92% and 5.33%, Cc1ccc(-c2nnn(CC(=O)N(CC3CCCO3)C(C(=O)NC(C)(C)C)c3ccc(F)cc3)n2)o1 (stereo not given) -4.03%, O=c1ccc(S(=O)(=O)N2CCC(Cc3ccccc3)CC2)c[nH]1 -4.33%, Cc1[nH]c(=O)[nH]c(=O)c1S(=O)(=O)N1c2ccc(F)cc2CCC1C (stereo not given) 3.17%, NC(=O)c1ccccc1NC(=O)CN1CCOCC1 0.32%, O=C(Nn1c(C2CC2)nc2ccccc2c1=O)c1ccco1 -6.39%, CCOc1ccc(-c2nnn(CCC(=O)O)n2)cc1OC -0.16%, O=C(CCN1C(=O)COc2ccccc21)NCCN1CCN(c2cccc(Cl)c2)CC1 -3.33%, Cc1ccc(-n2nc(-c3cccs3)cc2C(=O)NCC2CCCO2)c(C)c1 (stereo not given) -6.72%, Cc1cc(C)cc(OCCCC(=O)O)c1 -0.16%, CCN(C(=O)Cc1c(C(=O)O)[nH]c2ccccc12)c1cc(OC)ccc1OC 4.5%, C=CCSC1=C(C#N)C(c2ccccc2OCC)CC(=O)N1 (stereo not given) 0.5%, COc1ccc(Br)cc1S(=O)(=O)N1CC(C)OC(C)C1 (stereo not given) -6.35%, O=C(NCc1ccco1)c1cccn2c(=O)c3sccc3nc12 -7.87%, Cc1cc(NC(=O)C23CCC(C)(c4nc5cc(Cl)c(Cl)cc5nc42)C3(C)C)no1 (stereo not given) 6.29%, CC(NC(=O)Nc1ccccc1)C(c1cccs1)N1CCOCC1 (stereo not given) 4.83%, CCS(=O)(=O)Nc1ccc(C(=O)CC2(O)C(=O)Nc3ccccc32)cc1 (stereo not given) 2.13%, CCN(CC)C(=O)Cn1c(=O)n(Cc2ccccc2Cl)c2c1c(=O)n(C)c(=O)n2C -4.13%, CCOC(=O)c1sc(NC(=O)CNC(=O)Cn2cnc3sc(C)c(C)c3c2=O)nc1C 2.26%, CCc1cc(=O)oc2c(CN3CCN(C)CC3)c(O)c(Cl)cc12 -3.61%, CC(=O)N1C(=O)C2(Nc3ccccc3N2)c2ccccc21 -9.5%, COc1ccc(C)cc1S(=O)(=O)N(CC(=O)O)c1ccccc1 4.75%, COc1ccc(N2C(N)=C(C#N)C(c3cccnc3)C3=C2CC(C)(C)CC3=O)cc1 (stereo not given) 0.32%, COc1ccc(NC(=O)CN2CCN(S(=O)(=O)c3ccc(Cl)cc3)CC2)cc1 -11%, O=C(O)c1cccc(S(=O)(=O)N2CCOCC2)c1 11.3%, CCn1c(C)cc(=S)c2ccccc21 -3.65%, Cn1c(SCC(=O)O)nnc1C1CCCCC1 8.85%, COc1ccc(OC)c(NC(=O)CCN2CCN(c3ccccc3F)CC2)c1 -8.39%, O=C(CSc1ncnc2c1oc1ccccc12)Nc1ccccc1C(F)(F)F -2%, Cc1ccc(S(=O)(=O)NCCC(=O)OCn2nnc3ccccc3c2=O)cc1 1.27%, CCOc1ccc2nc(SCC#N)c(C#N)cc2c1 -0.32%, O=C(Nc1cccnc1)c1ccc2c(c1)OCO2 9.84%
